In PubChem BioAssay (NCI):
This is part of a sample that, as a whole, favours compounds with a hit. Of some 83,000 tested, about 20% had one in any assay.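 Method: cells in 96-well plates; compound added at one concentration; 48 h incubation; percent growth measured; values under 10 scored active.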 Active and inactive are the calls of the source.

Columns and labels:
Assay in all cases: NCI-60 one-dose screen, 48 h (100 = growth as untreated, 0 = no growth, -100 = all killed)
Settings in all cases: 10 µM unless noted
SR leukemia = tested on: SR leukemia
RPMI-8226 leukemia = tested on: RPMI-8226 leukemia
OVCAR-8 ovarian = tested on: OVCAR-8 ovarian
OVCAR-5 ovarian = tested on: OVCAR-5 ovarian
OVCAR-4 ovarian = tested on: OVCAR-4 ovarian
SK-OV-3 ovarian = tested on: SK-OV-3 ovarian
IGROV1 ovarian = tested on: IGROV1 ovarian
OVCAR-3 ovarian = tested on: OVCAR-3 ovarian
HS 578T breast = tested on: HS 578T breast
NCI/ADR-RES ovarian = tested on: NCI/ADR-RES ovarian
T-47D breast = tested on: T-47D breast
BT-549 breast = tested on: BT-549 breast
MDA-MB-435 melanoma = tested on: MDA-MB-435 melanoma
SW-620 colon = tested on: SW-620 colon
MCF7 breast = tested on: MCF7 breast
HCT-116 colon = tested on: HCT-116 colon
HCC-2998 colon = tested on: HCC-2998 colon
KM12 colon = tested on: KM12 colon

Measured: growth

O=C(CSc1nnnn1-c1ccccc1)Nc1ccc(Oc2ccccc2)cc1
inactive: RPMI-8226 leukemia 117% | OVCAR-8 ovarian 97.3% | OVCAR-5 ovarian 92.2% | OVCAR-4 ovarian 101% | SK-OV-3 ovarian 102% | IGROV1 ovarian 61.9% | OVCAR-3 ovarian 100% | HS 578T breast 99.2% | NCI/ADR-RES ovarian 96.7% | T-47D breast 90.9% | BT-549 breast 112% | MDA-MB-435 melanoma 106% | SW-620 colon 98.9% | MCF7 breast 102% | HCT-116 colon 104% | HCC-2998 colon 100% | KM12 colon 99.4%
active: SR leukemia 7.48%

O=C(/C=C/C12c3ccccc3C(c3ccccc31)C1C(=O)NC(=O)C12)c1ccc(I)cc1 (stereo unspecified)
active: RPMI-8226 leukemia 3.09% | OVCAR-3 ovarian 9.43%
inactive: SR leukemia 25.2% | OVCAR-8 ovarian 35.6% | OVCAR-5 ovarian 73.4% | OVCAR-4 ovarian 84.8% | SK-OV-3 ovarian 83% | IGROV1 ovarian 55.6% | HS 578T breast 49.1% | NCI/ADR-RES ovarian 50.9% | T-47D breast 38.9% | BT-549 breast 46.1% | MDA-MB-435 melanoma 31.2% | SW-620 colon 25% | MCF7 breast 16.5% | HCT-116 colon 35.8% | HCC-2998 colon 100% | KM12 colon 57.8%

O=C(NCCCCCCNC(=O)OCc1ccc2c(Cl)cc(Cl)c(O)c2n1)OCc1ccc2c(Cl)cc(Cl)c(O)c2n1
inactive: SK-OV-3 ovarian 42.9%
active: SR leukemia 4.84% | RPMI-8226 leukemia -17.4% | OVCAR-8 ovarian -32.6% | OVCAR-5 ovarian -89.6% | OVCAR-4 ovarian -56.9% | IGROV1 ovarian -88.3% | OVCAR-3 ovarian -73.6% | HS 578T breast -15.1% | NCI/ADR-RES ovarian -12.5% | T-47D breast -48.5% | BT-549 breast -14.4% | MDA-MB-435 melanoma -82.9% | SW-620 colon -62.8% | MCF7 breast -36.7% | HCT-116 colon -54.7% | HCC-2998 colon -88.3% | KM12 colon -74.6%

COc1cc(-c2nccc3[nH]c(-c4cccc5[nH]ccc45)nc23)cc(OC)c1OC
active: SR leukemia 8.9% | RPMI-8226 leukemia -43.6% | NCI/ADR-RES ovarian 4.71% | MDA-MB-435 melanoma 1.47% | MCF7 breast 9.9% | HCT-116 colon 4.28%
inactive: OVCAR-8 ovarian 18.2% | OVCAR-5 ovarian 73.8% | OVCAR-4 ovarian 47.5% | SK-OV-3 ovarian 15.1% | IGROV1 ovarian 44.6% | OVCAR-3 ovarian 16.7% | HS 578T breast 38.4% | T-47D breast 39.9% | BT-549 breast 42.5% | SW-620 colon 27% | HCC-2998 colon 21.6% | KM12 colon 16.9%

CCOC(=O)c1cn2ncnc(Oc3ccc(NC(=O)NC4CC4)c(Cl)c3)c2c1C
inactive: SR leukemia 77.5% | RPMI-8226 leukemia 61.3% | OVCAR-8 ovarian 98.6% | OVCAR-5 ovarian 108% | OVCAR-4 ovarian 53.2% | SK-OV-3 ovarian 111% | IGROV1 ovarian 87.6% | OVCAR-3 ovarian 107% | HS 578T breast 100% | NCI/ADR-RES ovarian 90.3% | T-47D breast 71.9% | BT-549 breast 96.1% | MDA-MB-435 melanoma 96.4% | SW-620 colon 97.1% | MCF7 breast 90.5% | HCT-116 colon 95.1% | HCC-2998 colon 101% | KM12 colon 102%

Cc1cccc(-c2nc(C(C)C)sc2-c2ccnc(NCCCNS(=O)(=O)c3ccc(Cl)cc3)c2)c1
inactive: SR leukemia 54.6% | RPMI-8226 leukemia 69.2% | OVCAR-8 ovarian 81.4% | OVCAR-5 ovarian 95.3% | OVCAR-4 ovarian 82.8% | SK-OV-3 ovarian 72.9% | IGROV1 ovarian 70.5% | OVCAR-3 ovarian 76.8% | HS 578T breast 82% | NCI/ADR-RES ovarian 58.9% | T-47D breast 52.5% | BT-549 breast 74.8% | MDA-MB-435 melanoma 80% | SW-620 colon 56.6% | MCF7 breast 53.8% | HCT-116 colon 54.4% | HCC-2998 colon 75.2% | KM12 colon 58.1%

COCCn1cc(-c2nc(-c3cn(CCOC)c4ncccc34)cs2)c2cc(F)ccc21
active: T-47D breast -11.9% | MCF7 breast 7.84%
inactive: SR leukemia 35.3% | RPMI-8226 leukemia 61.3% | OVCAR-8 ovarian 62.4% | OVCAR-5 ovarian 38.8% | OVCAR-4 ovarian 25.4% | SK-OV-3 ovarian 76.8% | IGROV1 ovarian 30.1% | OVCAR-3 ovarian 17.6% | HS 578T breast 70.8% | NCI/ADR-RES ovarian 63.8% | BT-549 breast 51.7% | MDA-MB-435 melanoma 59.1% | SW-620 colon 90.7% | HCT-116 colon 61.8% | HCC-2998 colon 42.1% | KM12 colon 10.6%

COc1cc(Cc2cc(-c3ccccc3)nn(Cc3ccccc3)c2=O)cc(OC)c1OC
inactive: SR leukemia 36% | RPMI-8226 leukemia 24.8% | OVCAR-8 ovarian 31.9% | OVCAR-5 ovarian 69.7% | OVCAR-4 ovarian 35.3% | SK-OV-3 ovarian 82.3% | IGROV1 ovarian 53.1% | OVCAR-3 ovarian 46.9% | HS 578T breast 74.9% | NCI/ADR-RES ovarian 30.5% | BT-549 breast 53.8% | MDA-MB-435 melanoma 44.9% | SW-620 colon 50.1% | MCF7 breast 24.5% | HCT-116 colon 23.3% | HCC-2998 colon 64.2% | KM12 colon 32.9%
active: T-47D breast 6.19%

CCN(CCNc1ccc(C)c2sc3cc(Cl)ccc3c(=O)c12)CC(C)(C)O
inactive: SR leukemia 49.6% | RPMI-8226 leukemia 49.4% | OVCAR-8 ovarian 85.5% | OVCAR-5 ovarian 70.2% | OVCAR-4 ovarian 72.8% | SK-OV-3 ovarian 45.1% | IGROV1 ovarian 50.7% | OVCAR-3 ovarian 91.7% | HS 578T breast 79.3% | NCI/ADR-RES ovarian 74.6% | T-47D breast 69.5% | BT-549 breast 84.9% | MDA-MB-435 melanoma 35.2% | SW-620 colon 82.2% | MCF7 breast 58.5% | HCT-116 colon 50.6% | HCC-2998 colon 39.6% | KM12 colon 40.5%

CCCOC(=O)Nc1nc2ccc(SCC)cc2s1
active: MDA-MB-435 melanoma 3.85%
inactive: SR leukemia 25.9% | RPMI-8226 leukemia 85.1% | OVCAR-8 ovarian 94.7% | OVCAR-5 ovarian 102% | OVCAR-4 ovarian 94.2% | SK-OV-3 ovarian 95.8% | IGROV1 ovarian 89.5% | OVCAR-3 ovarian 76.9% | HS 578T breast 93.4% | NCI/ADR-RES ovarian 50.5% | T-47D breast 84.8% | BT-549 breast 85.5% | SW-620 colon 52.5% | MCF7 breast 43.7% | HCT-116 colon 62.8% | HCC-2998 colon 79.7% | KM12 colon 58.6%

OC1(c2ccccc2)c2ccccc2N(c2ccccc2)c2ccc(Cl)cc21 (stereo unspecified)
active: SR leukemia -28.7% | RPMI-8226 leukemia -6.58% | OVCAR-8 ovarian -45% | OVCAR-5 ovarian -72.3% | OVCAR-4 ovarian -82.8% | SK-OV-3 ovarian -89.3% | IGROV1 ovarian -94.5% | OVCAR-3 ovarian -98.1% | HS 578T breast 4.35% | T-47D breast -85.1% | BT-549 breast -78.7% | MDA-MB-435 melanoma -81.5% | SW-620 colon -85.7% | MCF7 breast -88% | HCT-116 colon -85.9% | HCC-2998 colon -90.1% | KM12 colon -87.6%
inactive: NCI/ADR-RES ovarian 14.8%

O=C(Oc1ccc2c(c1)sc1nc(-c3ccccc3)[nH]c(=O)c12)C(F)(F)F
active: OVCAR-3 ovarian 9.6% | NCI/ADR-RES ovarian 7.5% | MDA-MB-435 melanoma -55.4%
inactive: SR leukemia 18.9% | RPMI-8226 leukemia 24.1% | OVCAR-8 ovarian 40.8% | OVCAR-5 ovarian 73.4% | OVCAR-4 ovarian 51.4% | SK-OV-3 ovarian 50.2% | IGROV1 ovarian 32.9% | HS 578T breast 18.8% | T-47D breast 32.3% | BT-549 breast 44.3% | SW-620 colon 18.4% | MCF7 breast 17.1% | HCT-116 colon 19.8% | HCC-2998 colon 31.2% | KM12 colon 11.2%

C=C(c1ccc(C(=O)O)c(F)c1)c1cc2c(cc1C)C(C)(C)CCC2(C)C
inactive: SR leukemia 86.8% | RPMI-8226 leukemia 43.1% | OVCAR-8 ovarian 90.8% | OVCAR-5 ovarian 101% | OVCAR-4 ovarian 80.9% | SK-OV-3 ovarian 84.8% | IGROV1 ovarian 98% | OVCAR-3 ovarian 90.8% | HS 578T breast 59.6% | NCI/ADR-RES ovarian 79.5% | T-47D breast 78.5% | BT-549 breast 91.7% | MDA-MB-435 melanoma 89.3% | SW-620 colon 97.6% | MCF7 breast 62.1% | HCT-116 colon 79.5% | HCC-2998 colon 89.9% | KM12 colon 69.2%

Nc1cccc(-c2ccc(COc3ccc(CC4SC(=O)NC4=O)cc3)cc2)c1 (stereo unspecified)
active: MDA-MB-435 melanoma -17.7%
inactive: SR leukemia 26.8% | RPMI-8226 leukemia 53.8% | OVCAR-8 ovarian 70.1% | OVCAR-5 ovarian 92.2% | OVCAR-4 ovarian 56.4% | SK-OV-3 ovarian 62.1% | IGROV1 ovarian 57.5% | OVCAR-3 ovarian 49.9% | HS 578T breast 59.8% | NCI/ADR-RES ovarian 47.1% | T-47D breast 50.3% | BT-549 breast 58.7% | SW-620 colon 34.2% | MCF7 breast 37.7% | HCT-116 colon 32.1% | HCC-2998 colon 87.4% | KM12 colon 33.3%

Cc1cc(NCCCNc2ccnc3cc(Cl)ccc23)nc(Nc2ccc(C(=O)N3CCCCC3)cc2)n1
inactive: OVCAR-8 ovarian 25.4% | OVCAR-5 ovarian 71.6% | OVCAR-4 ovarian 39.5% | SK-OV-3 ovarian 96.8% | IGROV1 ovarian 46.3% | OVCAR-3 ovarian 18.8% | HS 578T breast 85.3% | NCI/ADR-RES ovarian 75.6% | BT-549 breast 69.8% | KM12 colon 26.1%
active: SR leukemia -31.8% | RPMI-8226 leukemia -11.1% | T-47D breast -32.8% | MDA-MB-435 melanoma -72.5% | SW-620 colon -0.272% | MCF7 breast 6.95% | HCT-116 colon -38.3% | HCC-2998 colon 0.124%

CC1=C2CC/C(C)=C/CC[C@]3(C)O[C@H]3CC/C(C)=C/[C@H]2OC1
inactive: SR leukemia 87.6% | RPMI-8226 leukemia 93.6% | OVCAR-8 ovarian 95.8% | OVCAR-5 ovarian 81.3% | OVCAR-4 ovarian 95.2% | SK-OV-3 ovarian 95.7% | IGROV1 ovarian 103% | OVCAR-3 ovarian 110% | HS 578T breast 108% | NCI/ADR-RES ovarian 87.7% | T-47D breast 86% | BT-549 breast 106% | MDA-MB-435 melanoma 98.7% | SW-620 colon 107% | MCF7 breast 105% | HCT-116 colon 101% | HCC-2998 colon 99.6% | KM12 colon 120%

COCCn1cc(-c2csc(-c3c[nH]c4ccc(F)cc34)n2)c2cccnc21
inactive: RPMI-8226 leukemia 21.4% | OVCAR-8 ovarian 34% | OVCAR-5 ovarian 60.9% | OVCAR-4 ovarian 37.6% | SK-OV-3 ovarian 49.7% | IGROV1 ovarian 42% | OVCAR-3 ovarian 15.2% | HS 578T breast 52.2% | SW-620 colon 18.8% | MCF7 breast 11.8% | HCT-116 colon 22.2% | HCC-2998 colon 27.6%
active: SR leukemia 9.53% | NCI/ADR-RES ovarian 7.39% | T-47D breast 2.36% | BT-549 breast 7.07% | MDA-MB-435 melanoma 5.02% | KM12 colon 8.29%
